Source: the supplement of paper PMC3334620
Whole data set: some 33,000 sequences, median “E-score (-0.5 to 0.5)” near -0.016, cut for the highest 2% near 0.31. Many of the other results were omitted from the sample, so the highest values are more common in it than they were.

Molecular target: Cst6 (UniProt P40535)
Test: PBM E-score (8-mer binding enrichment) (E-score (-0.5 to 0.5)); higher = stronger / more preferred TF binding
Details: protein concentration: 200 nM; construct: GST-DNA-binding domain
Method: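 Universal 'all 10-mer' protein binding microarrays (Agilent AMADID 015681) probed with GST-tagged S. cerevisiae TFs (full-length or DBD) made by in vitro transcription/translation (PURExpress), about 100-200 nM. Bound TF was detected with fluorescent anti-GST. Each ungapped 8-mer (which stands for itself and its reverse complement) is scored by the PBM enrichment score (E-score), a modified Wilcoxon-Mann-Whitney statistic from -0.5 to +0.5, computed with the Universal PBM Analysis Suite. Scale: above 0.35 generally sequence-specific binding.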

Sequence of UniProt P40535 (P40535 whole entry): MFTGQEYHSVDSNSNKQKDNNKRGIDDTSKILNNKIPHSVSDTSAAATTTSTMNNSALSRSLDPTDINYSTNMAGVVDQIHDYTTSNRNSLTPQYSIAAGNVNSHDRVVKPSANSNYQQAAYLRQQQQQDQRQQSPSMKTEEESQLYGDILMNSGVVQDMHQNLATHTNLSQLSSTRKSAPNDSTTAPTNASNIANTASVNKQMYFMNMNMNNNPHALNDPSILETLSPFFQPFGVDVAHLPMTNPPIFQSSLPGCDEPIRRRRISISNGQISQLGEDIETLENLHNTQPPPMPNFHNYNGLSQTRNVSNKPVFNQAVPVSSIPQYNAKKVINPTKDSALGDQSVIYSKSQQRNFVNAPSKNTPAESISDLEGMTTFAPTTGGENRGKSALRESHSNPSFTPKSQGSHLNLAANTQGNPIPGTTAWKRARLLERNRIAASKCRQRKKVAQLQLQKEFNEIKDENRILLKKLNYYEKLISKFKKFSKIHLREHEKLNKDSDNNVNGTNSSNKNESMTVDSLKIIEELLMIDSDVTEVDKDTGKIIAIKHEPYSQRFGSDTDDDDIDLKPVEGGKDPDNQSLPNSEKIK

Row | Sequence | PBM E-score
1 | GCGGGGTA | -0.201
2 | ACGGTAAA | 0.129
3 | GGGATTTA | 0.00892
4 | ACTATTAC | 0.201
5 | CCGCCGTA | 0.0871
6 | CGCGCGGA | 0.131
7 | AATGATGT | 0.41
8 | CTAGTGCC | -0.125
9 | GGAATGAC | 0.255
10 | AATTGGCG | 0.198
11 | CGCTGACG | 0.384
12 | AGGCGCCT | 0.207
13 | GATGACAA | 0.333
14 | AGTCGCAG | -0.192
15 | AGCGTCAA | 0.269
16 | GCTTCCTA | -0.0171
17 | ATTAAATC | 0.212
18 | CTATGTCA | 0.392
19 | GACGACGC | 0.074
20 | AACAATCA | 0.287
21 | AGTATGAC | 0.354
22 | ATTTGCTA | 0.156
23 | AACCTTAG | -0.158
24 | TCCACCAA | -0.117
25 | TGTCAACA | 0.184

Row | Sequence | PBM E-score
26 | CCTCAGAA | -0.0484
27 | AAACCATG | -0.0483
28 | CACGTACC | -0.0025
29 | CAGGCGTC | -0.00038
30 | ATTGATTG | 0.237
31 | AGGAACTC | -0.0807
32 | AATTACGA | 0.286
33 | CGAACTAG | 0.0382
34 | AGCAAGCG | -0.11
35 | AAGTAATG | 0.116
36 | AACCTAAT | -0.0438
37 | ATCATTTA | 0.335
38 | ACCGCCGT | 0.209
39 | CGCTGCGA | 0.0077
40 | CTCCGTAA | -0.0462
41 | CGAAAAGA | 0.313
42 | CGGCACGC | 0.0275
43 | ACTCGTCA | 0.351
44 | AATCATGT | 0.139
45 | ACCTTTGC | -0.095
46 | ACTAATTA | 0.351
47 | ATTGGTCG | 0.069
48 | ATTACGTC | 0.485
49 | CATATTAA | 0.234
50 | GAAATGAC | 0.32

Row | Sequence | PBM E-score
51 | CTTATTAA | 0.141
52 | AGGGGCCC | -0.101
53 | ATGACTCC | 0.0246
54 | CAATGCCA | -0.0721
55 | CCTCCCTC | -0.162
56 | GGGCCTGA | -0.239
57 | CCGCTCCA | -0.152
58 | AATCCAAT | 0.139
59 | CTTCCATC | -0.0839
60 | CAGGGTGG | -0.23
61 | CTCGAAAC | 0.0781
62 | GGTCGTCA | 0.272
63 | ATAATGGA | 0.109
64 | CCACGGCA | 0.235
65 | AGTACGTG | -0.125
66 | CGACTACC | -0.363
67 | GGCGTCCC | -0.225
68 | CTCTCAAG | -0.14
69 | CTTATATC | 0.291
70 | GCGGCACC | 0.311
71 | AGAACGGG | -0.0993
72 | AGTAAGGA | -0.0515
73 | ATCAAAGG | -0.0902
74 | CGTCAGAA | 0.286
75 | ACGACGAG | -0.211

Row | Sequence | PBM E-score
76 | GAGTGACA | 0.287
77 | AGAAAACG | 0.168
78 | GCACGTAC | -0.00487
79 | ATAAAAAG | 0.307
80 | AGGCGACT | -0.103
81 | AATTCGTA | 0.252
82 | AATTAATA | 0.39
83 | AAATTATC | 0.308
84 | ACGTCACC | 0.496
85 | AATCCATA | 0.0862
86 | CTCATTGA | -0.0286
87 | GTGATGTA | 0.465
88 | ACAAAAAC | 0.104
89 | TCGTTACA | 0.0818
90 | AAAATTAC | 0.257
91 | CATGATCA | 0.231
92 | GAGCCGCA | 0.28
93 | CCTGTGGC | -0.117
94 | TCGCTCAA | -0.091
95 | AAGTAAGT | 0.116
96 | AACCGTCA | 0.174
97 | CCGCGTCA | 0.34
98 | TGAAATCA | 0.322
99 | AGGCGGCG | 0.204
100 | AATTAAAA | 0.187

Row | Sequence | PBM E-score
101 | ACCAACTC | -0.0108
102 | AAAATCTC | 0.0464
103 | CCGCTTGA | 0.0541
104 | CTGTCACC | 0.0496
105 | CATTGACA | 0.0835
106 | ATAAAAGG | 0.0584
107 | AACAGAGG | -0.0721
108 | TACCTACA | 0.0531
109 | CTTCGAAG | -0.21
110 | GGGATGAC | 0.221
111 | CTGACGTC | 0.482
112 | CCCCATTA | -0.257
113 | CGAGGCGC | 0.188
114 | AGTGCGGC | 0.173
115 | ATGAGCCG | 0.0382
116 | CAATGAAA | 0.153
117 | CTGACATC | 0.307
118 | ATAGCCAA | 0.0258
119 | AAACATCA | 0.268
120 | ATGTAAAC | 0.269
121 | AGGGGGTA | -0.392
122 | CCACACTA | 0.149
123 | ATCGCCTA | -0.115
124 | CAGACGTA | 0.0968
125 | GGATTGCA | 0.0154

Row | Sequence | PBM E-score
126 | GCGTAAGC | 0.0902
127 | ACTATGTC | 0.0789
128 | AAAGCCCA | 6e-05
129 | AATACGTA | 0.344
130 | ACTGATAT | 0.109
131 | AAGGGACT | -0.229
132 | ATGACGAG | 0.398
133 | ACTGACGC | 0.243
134 | AAGTAAAT | 0.214
135 | ACGGCTTC | 0.0724
136 | TGCGTCCA | -0.0683
137 | TGACGGCA | 0.371
138 | CGGTCTTC | -0.0638
139 | AGCAGCTC | -0.28
140 | AAGTGAAG | -0.0822
141 | GCGTTATA | 0.0248
142 | CGTGTGGA | -0.153
143 | GATTAAAA | 0.242
144 | ATTGAAAA | 0.31
145 | ATTTATTA | 0.357
146 | ATATTCGA | -0.111
147 | CATCACTA | 0.353
148 | ACCCTTCG | -0.0964
149 | TCGCGGCA | -0.0207
150 | CCCGTCAA | -0.228

Row | Sequence | PBM E-score
151 | GCTTCGAA | -0.0925
152 | ATATCAGC | -0.0588
153 | AAGGAGAG | -0.258
154 | ATTACATA | 0.396
155 | AAGCTATG | -0.0495
156 | CGCGGCGC | 0.372
157 | CGACGTCG | -0.0227
158 | ACGTAGCC | -0.0377
159 | AAATGGCC | -0.0934
160 | CGTGACTC | -0.1
161 | AATCATGG | 0.0769
162 | ATCATTGG | 0.194
163 | ATAACGTC | 0.38
164 | AAAATTAG | 0.159
165 | AAGGAGGG | -0.0908
166 | AATTAATG | 0.174
167 | AAGGACGT | 0.0462
168 | ACATCCGT | 0.0894
169 | ATTACACC | 0.089
170 | ATGACGGC | 0.365
171 | ATTATGTA | 0.355
172 | AATATATT | 0.355
173 | TAATTTAA | 0.287
174 | GAGGCGAA | 0.0301
